Assay outcomes from PubChem.
Hits are enriched below; roughly 4.1% of the tested compounds scored in any of these assays.
hgDAF-12 ag: agonists of H. glycines DAF-12 nuclear receptor; HEK293 GAL4-hgDAF12 UAS-luciferase reporter, agonist luminescence; normalized to butyrate control; 370,000 tested, 1.8% active; activation, % at 6.8 µM;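 active = activation above a cutoff set at the mean of all screened compounds plus 3 SD, cut at about 10% in these data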
DAX1 inh-1: inhibitors of human orphan nuclear receptor DAX1 (NR0B1); HEK293 Gal4-DAX1 luciferase reporter, luminescence; AID 504766; inhibition, % at 6.75 µM; P51843; 340,000 tested, 0.99% active;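 active = inhibition above the mean over all tested compounds plus 3 SD, cut at about 4.2% in these data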;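 also: inhibition shows as a rise in luminescence from relieved DAX1 repression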
hcDAF-12 act: activates DAF-12 receptor from parasite H. contortus; HEK293 hcDAF-12 lit1-tk-luc reporter, luminescence; 0% DMSO, 100% Δ7-dafachronic acid; activation, % at 6.8 µM; 370,000 tested, 1.4% active; AID 652067;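 active = activation above the mean of all tested compounds plus 3 SD, cut at about 5.5% in these data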
DAX1 inh-2: inhibitors of DAX1 repression of SF-1 activated StAR promoter | HEK293T StAR-luciferase reporter, SF-1/DAX-1 repression relief | inhibition, % at 6.8 µM | 370,000 tested, 1.1% active | AID 652010;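 active = inhibition above the mean over all tested compounds plus 3 SD, cut at about 3.6% in these data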;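 also: higher inhibition means more luminescence from relief of DAX-1 repression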
ssDAF-12 act: S. stercoralis DAF-12 activation, primary screen; HEK293 ssDAF-12/GRIP1 lit1-tk-luc reporter, luminescence; % of 3 µM dafachronic acid response; activation, % at 6.8 µM; 370,000 tested, 1% active; AID 652126;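 active = activation above the mean over all tested compounds plus 3 SD, cut at about 0.9% in these data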
LXRb hcDAF ctr: LXR-beta agonism as hcDAF-12 counter-screen; shares compounds with hcDAF-12 act; HEK293 Gal4-LXR tk-luc reporter, luminescence, 24 h; normalized: DMSO 0%, positive control 100%; activation, % at 6.8 µM; 3,400 tested, under 10 active; AID 743027;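 active = mean percent activation of the reporter above a cutoff set as the average over tested compounds plus their standard deviation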
Target sequence (P55055 whole entry, looked up, the tested form may be a part): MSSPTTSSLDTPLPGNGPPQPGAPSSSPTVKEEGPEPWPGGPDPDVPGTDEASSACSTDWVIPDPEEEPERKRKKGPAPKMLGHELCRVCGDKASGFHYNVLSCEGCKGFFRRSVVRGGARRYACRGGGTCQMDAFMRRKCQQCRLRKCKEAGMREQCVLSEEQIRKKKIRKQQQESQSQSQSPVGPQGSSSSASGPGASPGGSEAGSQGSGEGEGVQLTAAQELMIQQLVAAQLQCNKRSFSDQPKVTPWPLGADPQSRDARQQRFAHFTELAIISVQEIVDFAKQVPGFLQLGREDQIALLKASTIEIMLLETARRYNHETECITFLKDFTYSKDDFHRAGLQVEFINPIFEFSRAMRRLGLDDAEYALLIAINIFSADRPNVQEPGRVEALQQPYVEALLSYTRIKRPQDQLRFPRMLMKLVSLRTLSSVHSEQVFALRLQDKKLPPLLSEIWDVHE
hcDAF12 ag: hcDAF-12 agonism, confirmation assay; shares compounds with hcDAF-12 act; HEK293 hcDAF-12 lit1-tk-luc reporter, luminescence; % of Δ7-dafachronic acid response; activation, % at 6.8 µM; 3,400 tested, 61% active;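 active = mean activation across triplicate tests above the threshold derived from the earlier primary screen, cut at about 5.5% in these data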
A number is an active result; . = inactive; / = not tested or not shown.

SMILES | hgDAF-12 ag | DAX1 inh-1 | hcDAF-12 act | DAX1 inh-2 | ssDAF-12 act | LXRb hcDAF ctr | hcDAF12 ag
COc1ccc(OCc2cc(C(=O)N3CCCC(O)C3)no2)c2ccccc12 (centres undefined) | 11 | . | 7.0 | . | 1.2 | . | 9.2
COc1cc(C2CC(=O)c3cnc(NC(=O)c4ccco4)nc3C2)cc(OC)c1OC (centres undefined) | . | . | . | . | . | / | /
Cc1c(C(=O)Nc2nccs2)oc2ccc(Br)cc12 | . | . | 9.2 | 4.1 | 2.3 | . | 13.3
O=C(NCc1ccncc1)c1nc(-c2cccs2)no1 | . | . | . | . | . | / | /
Oc1csc(Cc2nc(-c3ccc(Br)cc3)cs2)n1 | 12 | . | 8.8 | . | . | . | 7.6
O=S1(=O)N[C@H](Cc2ccccc2)COc2cc(N3CCCCC3)ccc21 | . | / | . | . | . | / | /
c1ccc(-c2cnc(CSc3nnc4ccccn34)o2)cc1 | 11.9 | . | 8.5 | . | . | . | 5.8
COc1ccc2c(/C=N/Nc3ccc(C(=O)O)cc3)c[nH]c2c1 | . | . | 10.0 | . | 0.9 | . | 10.1
CC(Sc1ncn[nH]1)C(=O)Nc1ccc(Cl)cn1 (centres undefined) | . | . | . | . | . | / | /
COc1cc(-c2noc(CCCC(=O)NC3CCCCC3)n2)cc(OC)c1OC | . | . | . | . | . | / | /
CC(C)(C)OC(=O)C[C@H]1C/C=C\C[C@@H](CC(=O)N(CCO)Cc2ccccc2)C(=O)N2CCC[C@H]2COC1=O | . | . | . | . | . | / | /
COc1ccc(-c2cn(-c3cccc(C)c3)c(=O)[nH]2)cc1OC | . | . | . | . | . | / | /
CCCCC12CN3CCN(CC(C3)/C1=N\NC(=O)c1ccccc1N)C2 | 10.7 | . | 9.4 | . | . | . | .
O=C1C(=Cc2ccccn2)CCc2ccccc21 | . | . | . | . | . | / | /
COC(=O)C12C=C3CC(C)=C3C(=O)N1Cc1[nH]c3ccccc3c1C2 (centres undefined) | . | / | 8.1 | . | . | . | 5.9
O=C1NCCCC1C(=O)N/N=C/c1ccccc1O (centres undefined) | . | . | 7.5 | . | . | . | .
Nc1ccccc1Sc1c[nH]c2ccccc12 | . | . | 6.8 | . | . | . | .
O=C(c1cc(-c2ccc(Cl)c(Cl)c2)on1)N1CCOCC1 | . | . | . | . | . | / | /
COc1cc(CNc2ccc(N3CCCC3)cc2)ccc1OCc1ccccc1 | . | . | 7.7 | . | . | . | 5.9
COc1ccc(NC(=O)c2ccc3snnc3c2)cc1 | . | . | . | . | . | / | /
COC(=O)C1CN(Cc2cn(Cc3ccc(Cl)cc3)nn2)CCS(=O)(=O)N1Cc1ccc(C)cc1 (centres undefined) | . | / | . | . | . | / | /
CCOc1ccc2nc(CN3CCN(Cc4ccccc4OCC)C(CCO)C3)ccc2c1 (centres undefined) | . | . | . | . | . | / | /
COc1ccc2c(C(=O)CN3CCSCC3)c[nH]c2c1 | . | . | 6.6 | . | . | . | .
CCC(=O)Oc1ccc(-c2cnc3ccccc3n2)cc1 | 11 | . | 7.1 | . | . | . | 10
CCN(CC)CCCNC(=O)C1(N[C@@H](Cc2c[nH]c3ccccc23)C(=O)NCC(OC)OC)CCCCC1 | . | / | . | / | . | / | /
SMILES | hgDAF-12 ag | DAX1 inh-1 | hcDAF-12 act | DAX1 inh-2 | ssDAF-12 act | LXRb hcDAF ctr | hcDAF12 ag
COC(=O)c1ccc(NS(=O)(=O)c2cc(-c3cc(C)no3)ccc2OC)cc1 | . | . | . | . | . | / | /
O=C(CNc1ccc2ccccc2c1)N/N=C/c1ccncc1 | . | . | 8.0 | . | . | . | .
CCC(C)[C@H](NC(=O)C1COC(O)([C@H](Cc2ccccc2)NC(=O)[C@@H](NC(=O)OCc2ccccc2)C(C)C)CN1C)C(=O)N[C@H](C(=O)OC)C(C)C (some centres undefined) | . | / | . | / | . | / | /
CCN(C(=S)Nc1cc(S(=O)(=O)N2CCOCC2)ccc1Cl)c1cccc2ccccc12 | . | . | 6.8 | . | 1.2 | . | .
Cc1ccc2nc(Br)c3c(c2c1)OC(CBr)C3 (centres undefined) | . | . | 7.4 | . | . | . | .
CCN(CC(=O)Nc1ccc(N2CCOCC2)cc1)C(=O)Cc1ccccc1 | . | . | . | . | . | / | /
CC(=O)N1C(=O)/C(=C2\SC(=S)N(c3c(C)n(C)n(-c4ccccc4)c3=O)C2=O)c2ccccc21 | . | . | 9.3 | . | 1.2 | . | .
COC(=O)C[C@H]1CC[C@@H]2[C@H](COc3ccc(NC(=O)C(C)C)cc3C(=O)N2C)O1 | . | / | . | . | . | / | /
COc1ccccc1C(=O)NNC(=O)c1ccc(NS(=O)(=O)c2cccs2)cc1 | . | . | 10.2 | . | . | . | 6.4
CC(=O)c1ccc2noc(-c3ccc(Cl)cc3)c2c1 | . | . | . | . | . | / | /
C(=N\NC1=Nc2cccc3cccc1c23)/c1ccccn1 | . | 5.3 | 8.6 | . | . | . | 10.3
Clc1ccccc1OCc1nnc(-c2ccccc2Br)o1 | . | . | . | . | . | / | /
COc1cccc(Nc2nc(C)nc3c2oc2ccccc23)c1 | . | . | . | . | . | / | /
O=C(NCCSCc1ccco1)Nc1ccccc1 | . | . | 9.8 | . | . | . | .
S=c1[nH]nc(-c2ccc3ccccc3n2)n1-c1ccccc1Cl | . | . | . | . | . | / | /
Clc1ccc2oc(-c3ccccn3)nc2c1 | . | . | 7.6 | . | 1.8 | . | 9.0
Oc1ccccc1-c1n[nH]c(-c2ccccc2O)n1 | 12.6 | . | 7.1 | . | 1.4 | . | 9.6
CCCCN(C(=O)c1ccc2c(c1)OCCO2)c1c(N)n(CC(C)C)c(=O)[nH]c1=O | . | . | . | . | . | / | /
Cc1cc(NC(=O)CSc2nc3ccccc3[nH]2)no1 | . | . | . | . | . | / | /
O=C(CN(CCc1ccccc1)S(=O)(=O)c1ccc(F)cc1)N1CCOCC1 | . | / | . | . | . | / | /
O=[N+]([O-])c1cccc(-c2ccc(C(=S)N3CCN(c4ccccc4)CC3)o2)c1 | . | / | . | . | . | / | /
C/C(=N\NC(=O)c1ccccc1)c1c(C)[nH]n(-c2ccccc2)c1=O | . | 4.8 | 9.2 | . | . | . | .
C/C(CC(=O)Nc1cc(C)cc(C)c1)=N\NC(=O)c1ccccn1 | 11.0 | . | 7.4 | . | . | . | .
CCn1cc(C(=O)N2CCCC(CO)(Cc3ccccc3C)C2)cn1 (centres undefined) | . | . | . | . | . | / | /
COc1ccc(/C(N)=N/OC(=O)Cc2cccs2)cc1OC | . | . | 14.2 | . | . | . | .
Cc1cccc2cc3ccccc3nc12 | . | . | . | . | . | / | /
O=C(NC(=S)Nc1ccccc1O)c1ccccc1Cl | 13 | . | 7.7 | . | 1.5 | . | 6.2
Cc1ccc(C(=O)NC(=S)Nc2cc(-c3nc4ccccc4s3)ccc2C)cc1 | 12 | . | 7.2 | . | 1.4 | . | 6.0
O=C(NC1=NCCS1)c1ccccc1 | . | . | . | . | . | / | /
COC(=O)c1ccc2nc(NC(=O)COC(=O)CSc3nc(C)cc(C)n3)sc2c1 | . | . | 11 | . | . | . | 5.9
